# Bioassay records as filed in PubChem.
# FBW7 act: human FBW7 E3 ligase activation, primary screen; normalized activity (activation), % at 26.1 µM; hit rate 0.13% among 650,000; Q969H0; AlphaScreen FBW7–phospho-cyclin E peptide binding, activator screen; in the data active = normalized activity above about 1.9%;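 note: purified mutant Fbw7 with reduced substrate affinity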
# GPR151 ag: activators of human GPR151. hit rate 1% among 650,000. activation, % at 11.2 µM. PathHunter beta-arrestin GPR151 cells, luminescence; in the data active = activation above about 4.9%;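 note: 0% = median of compound wells and 100% = cells with positive control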
# TEAD-YAP block: TEAD-YAP interaction inhibition; HEK-TIYL cells, TEAD-Gal4/YAP UAS-luciferase luminescence; inhibition, % at 9.12 µM; hit rate 1.4% among 640,000; AID 1259422; in the data active = inhibition above about 32%;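 note: 0% = median of test compound wells and 100% = reference inhibitor wells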
# MITF primary: human MITF inhibition, primary screen. inhibition, % at 2.6 µM. AlphaScreen MITF homodimerization, bead proximity signal. AID 1259374. O75030. hit rate 0.91% among 650,000; in the data active = inhibition above about 50%;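 note: 0% = vehicle wells with protein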
# Target sequence (O75030 whole entry, looked up): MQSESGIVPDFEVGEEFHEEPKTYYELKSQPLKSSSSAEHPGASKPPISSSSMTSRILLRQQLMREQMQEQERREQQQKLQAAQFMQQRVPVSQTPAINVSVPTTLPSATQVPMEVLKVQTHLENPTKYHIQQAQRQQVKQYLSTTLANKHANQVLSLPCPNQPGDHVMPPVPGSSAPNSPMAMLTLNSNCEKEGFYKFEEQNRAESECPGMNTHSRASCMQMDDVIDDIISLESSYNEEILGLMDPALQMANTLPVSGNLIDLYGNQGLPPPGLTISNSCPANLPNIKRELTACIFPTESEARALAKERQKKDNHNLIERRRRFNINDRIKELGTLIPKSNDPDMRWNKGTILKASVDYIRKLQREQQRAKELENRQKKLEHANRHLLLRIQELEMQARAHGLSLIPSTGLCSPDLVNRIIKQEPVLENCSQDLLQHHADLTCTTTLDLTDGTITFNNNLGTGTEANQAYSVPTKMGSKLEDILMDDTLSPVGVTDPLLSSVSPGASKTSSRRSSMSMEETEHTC
# Numbers without * were called inactive. A selection: hits, their analogues and other compounds. The true share with any hit is near 3.4%.
SMILES,FBW7 act,GPR151 ag,TEAD-YAP block,MITF primary
Cc1cccc(-n2c(C)cc(C(=O)OCc3c(C)noc3C)c2C)c1,0,-1,41*,8
COc1cc(-c2cnn3ccc(Nc4ccccc4)nc23)cc(OC)c1OC,0,1,47*,18
CCOc1cc(-c2cc(OCC)c3c(C)oc(C)c3c(=O)c2)ccc1O,0,0,-7,-7
Fc1ccccc1OCCN1CCOCC1,0,1,6,45
O=C(O)c1cccc(N/N=C/c2ccccn2)c1,0,0,-23,6
O=C(c1ccc(S(=O)(=O)Cc2cc(F)ccc2F)c([N+](=O)[O-])c1)N1CCN(c2ccccn2)CC1,0,-1,5,16
CCN(CC)C(=O)N1CCN(S(=O)(=O)c2cccc([N+](=O)[O-])c2)CC1,0,1,1,2
Cc1nnc(NC(=O)C2CCN(c3nc4ccccc4s3)CC2)s1,0,0,6,11
Cc1nc2sccn2c1-c1csc(Nc2ccc(N(C)C)cc2)n1,0,1,55*,10
O=C(CNC1CCCC1)Nc1ccc(C(=O)N2CCCCC2)cc1,0,-1,2,46
COc1cc(Nc2nccn3c(-c4cccc(C(C)=O)c4)cnc23)cc(OC)c1OC,1,0,54*,20
COc1ccc(S(=O)(=O)Nc2cc3c4c(oc3c3ccccc23)CCCC4=O)cc1,0,1,56*,13
O=C(Cc1c(F)cccc1Cl)N1CCC(c2cccnc2)CC1,0,1,5,4
FC(F)(F)c1cccc(-c2cnc3ccc(NCCc4cccnc4)nn23)c1,1,1,37*,21
CCn1c(/C=C2/C(=O)Nc3ccccc32)nc2ccccc2c1=O,0,2,5,3
COc1ccc(CNc2ccnc3c(-c4ccccc4)cnn23)cc1,1.9*,-1,-18,2
COc1cc2c(cc1OC)[C@@H]1C(=O)c3ccc4c(c3O[C@@H]1CO2)C=CC(C)(C)O4,0,2,69*,-4
OC1CCN(c2cccc(-c3ccnc(Nc4ccc(-n5ccnn5)cc4)n3)c2)CC1,0,0,37*,-3
O=C(CN1CCN(CC(=O)Nc2ccc(OCc3ccccc3)cc2)CC1)Nc1ccc(F)cc1,0,-1,19,4
Cc1cccc(CCNc2c(-c3ccccc3)c(=O)c2=O)c1,1,1,13,2
CCOC(=O)C1CCN(c2c(Nc3cccc(SC)c3)c(=O)c2=O)CC1,0,0,55*,1
NC(=O)[C@@H]1CCCN1C1CCN(c2cccc(NC(=O)CCCc3ccccc3)c2)CC1,0,1,39*,-8
Cc1c(NC(=O)c2nn3c(c2Br)NC(c2ccc(Br)o2)CC3C(F)(F)F)c(=O)n(-c2ccccc2)n1C (centres undefined),0,1,3,2
COc1ccc(-c2cc(N3CCN(C(=O)Cn4ccc5ccccc54)CC3)ncn2)cc1,0,2,-2,15
C/C(=N\NC(=O)c1nnn(-c2nonc2N)c1-c1ccccc1)c1ccccc1O,0,-1,44*,22
SMILES,FBW7 act,GPR151 ag,TEAD-YAP block,MITF primary
c1ccc(-c2nc(NCc3ccco3)cc(-c3cccnc3)n2)nc1,0,1,11,-17
Cc1cc(Br)c(S(=O)(=O)N2CCC(C)CC2)cc1C,2.1*,1,1,7
CN(CC1COCCO1)C(=O)c1cc(COc2ccc3ncccc3c2)on1 (centres undefined),0,3,50*,1
Cc1ccc(C2CCN(C(=S)NCC3CCCO3)C2)cc1 (centres undefined),0,2,-8,-9
O=C(Nc1ccc(S(=O)(=O)N2CCCC2)cc1)C(=O)NC1CCCc2ccccc21 (centres undefined),0,0,7,7
COc1ccc(CN(C)CCN(C)C)cc1OC,0,0,-7,16
CC(=O)n1nc(NCc2ccccc2)nc1NCc1ccccc1,0,0,-1,-6
COc1ccc(CNC(=O)CCCCCn2c(SCC(=O)Nc3cccc(OC)c3)nc3cc4c(cc3c2=O)OCO4)cc1,0,0,3,-7
O=C1C(C=NCc2ccncc2)=C(O)c2ccccc21,0,-1,22,3
Cc1ccc(NC(=O)N(Cc2cc3cc4c(cc3[nH]c2=O)OCCO4)CC2CCCO2)cc1 (centres undefined),0,1,55*,8
c1cnc(Nc2nc(NC3CC3)c3ncn(-c4ccsc4)c3n2)cn1,0,1,34*,11
Cc1[nH]c2ccc(CNC(=O)Cn3c(C)nc4ccccc43)cc2c1C,0,0,50*,13
c1cncc(-c2nc3c4ccccc4nc(NCCCN4CCCCCC4)n3n2)c1,0,0,69*,-8
O=C(Nc1ccncc1)c1ccc2c(c1)C(=O)N(C1CCCCC1)C2=O,0,0,32*,-9
